From PubChem BioAssay (EPA / NIEHS)
The source made the active and inactive calls. How the source made its calls: active means hit-call score of the fitted dose curve at least 0.9, where 1 is the maximum; inactive means score below 0.9.

Experiment: APR_HepG2_MitoticArrest_24hr: Apredica 24-hour HepG2 Assay for Mitotic Arrest (AID 2282910)
Conditions: high-content imaging, actives raise or lower the signal
Method in brief: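 HepG2 human liver cells were exposed to compounds at 0.39–200 uM (10 concentrations, duplicate) in 0.5% v/v DMSO for 24 hr, then fixed and immunostained for phospho-histone H3 with Hoechst 33342. Mitotic arrest came from HCS fluorescent imaging, fitted bidirectionally against DMSO.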
For `O=C1c2c(O)cccc2Cc2cccc(O)c21`, the outcome was “inactive”. With `CCCCCCCC(=O)OC` the outcome was “inactive”. In the case of `CCc1cc(C2=C(C(=O)O)N(c3ccccc3C(F)(F)F)S(=O)(=O)c3ccccc32)cc2c1OCO2`, the outcome was “inactive”. With `OCC(O)CO` the outcome was “inactive”. For `S=c1[nH]c2ccccc2s1`, the outcome was “inactive”. For `CCCCCCCCCC[N+](C)(C)[O-]`, the outcome was “inactive”. In the case of `CN(C)CCCN1c2ccccc2Sc2ccc(Cl)cc21`, the AC50 was 19.7 µM (active). For `COc1ccc(C(=O)Nc2nc3ccccc3c(NCc3ccccc3)c2C#N)cc1`, the outcome was “inactive”. With `CO[C@@H]1COCC[C@@H]1N[C@@H]1CC[C@@](C(=O)N2CCc3ncc(C(F)(F)F)cc3C2)(C(C)C)C1` the outcome was “inactive”. For `CS(=O)(=O)c1ccc([C@@H](C[C@H]2CCC(=O)C2)C(=O)Nc2cnccn2)cc1Cl`, the outcome was “inactive”. In the case of `COc1ccc(OC(F)(F)F)cc1CN[C@H]1CCCN[C@H]1c1ccccc1`, the AC50 was 39.5 µM (active). In the case of `Oc1ccc(O)cc1`, the outcome was “inactive”. In the case of `CN(C)C(=O)NC1(c2ccccc2)CCN(CC[C@@]2(c3ccc(F)c(F)c3)CN(C(=O)c3ccccc3)CCO2)CC1`, the AC50 was 101 µM (active). In the case of `CN(C)C(=O)NC1(c2ccccc2)CCN(CCC[C@]2(c3ccc(Cl)c(Cl)c3)CCCN(C(=O)c3ccccc3)C2)CC1`, the AC50 was 16.3 µM (active). In the case of `NCCOCCOCCN`, the AC50 was 14.3 µM (active). With `CCc1nc(N)nc(N)c1-c1ccc(Cl)cc1` the outcome was “inactive”. In the case of `CC(C)(O)c1ccc(CNC(=O)c2cccnc2Oc2ccc(F)cc2)cc1`, the outcome was “inactive”. For `Nc1nc(Cl)nc2c1ncn2[C@H]1C[C@H](O)[C@@H](CO)O1`, the outcome was “inactive”. In the case of `CN(C)CCCN(C)CCCN(C)C`, the outcome was “inactive”. In the case of `Cc1cc(SC2=C(O)C[C@@](CCc3ccc(N)cc3)(C(C)C)OC2=O)c(C(C)(C)C)cc1CO`, the outcome was “inactive”. For `CCCCc1nc2cccnc2n1Cc1ccc(-c2ccccc2-c2nnn[nH]2)cc1`, the outcome was “inactive”. With `OCC(CO)n1cnc(-c2ccc(F)cc2)c1-c1ccnc(Oc2ccccc2)n1` the outcome was “inactive”. In the case of `c1ccc2occc2c1`, the outcome was “inactive”. With `CCCCC(CC)COC(=O)CCCCCCCC(=O)OCC(CC)CCCC` (stereo not drawn) the outcome was “inactive”. With `CC(C)(C)c1ccccc1` the outcome was “inactive”. For `COC(=O)CCC(=O)OC`, the outcome was “inactive”. In the case of `CCCCC(CC)COP(=O)(OCC(CC)CCCC)OCC(CC)CCCC` (stereo not drawn), the AC50 was 48.2 µM (active). For `COC(=O)CCCC(=O)OC`, the outcome was “inactive”. For `O=C(O)c1[nH]n(-c2ccc(S(=O)(=O)O)cc2)c(=O)c1N=Nc1ccc(S(=O)(=O)O)cc1`, the outcome was “inactive”.

Experiment: APR_HepG2_MitoMembPot_24hr: Apredica 24-hour HepG2 Assay for Mitochondrial Membrane Potential (AID 2282911)
Conditions: imaging, actives raise or lower the signal
Method in brief: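 HepG2 cells exposed 24 h to 0.39–200 uM compounds in duplicate, 0.5% v/v DMSO final. MitoTracker Red CMXRos 250 nM loaded 30 min before formaldehyde fixation; high-content imaging at 20x, bidirectional fit versus DMSO.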
With `O=C1c2c(O)cccc2Cc2cccc(O)c21` the AC50 was 11.1 µM (active). For `CCCCCCCC(=O)OC`, the outcome was “inactive”. With `CCc1cc(C2=C(C(=O)O)N(c3ccccc3C(F)(F)F)S(=O)(=O)c3ccccc32)cc2c1OCO2` the outcome was “inactive”. For `OCC(O)CO`, the outcome was “inactive”. For `S=c1[nH]c2ccccc2s1`, the AC50 was 86.5 µM (active). In the case of `CCCCCCCCCC[N+](C)(C)[O-]`, the outcome was “inactive”. In the case of `CN(C)CCCN1c2ccccc2Sc2ccc(Cl)cc21`, the outcome was “inactive”. In the case of `COc1ccc(C(=O)Nc2nc3ccccc3c(NCc3ccccc3)c2C#N)cc1`, the AC50 was 43.4 µM (active). For `CO[C@@H]1COCC[C@@H]1N[C@@H]1CC[C@@](C(=O)N2CCc3ncc(C(F)(F)F)cc3C2)(C(C)C)C1`, the outcome was “inactive”. For `CS(=O)(=O)c1ccc([C@@H](C[C@H]2CCC(=O)C2)C(=O)Nc2cnccn2)cc1Cl`, the outcome was “inactive”. With `COc1ccc(OC(F)(F)F)cc1CN[C@H]1CCCN[C@H]1c1ccccc1` the outcome was “inactive”. For `Oc1ccc(O)cc1`, the outcome was “inactive”. For `CN(C)C(=O)NC1(c2ccccc2)CCN(CC[C@@]2(c3ccc(F)c(F)c3)CN(C(=O)c3ccccc3)CCO2)CC1`, the outcome was “inactive”. For `CN(C)C(=O)NC1(c2ccccc2)CCN(CCC[C@]2(c3ccc(Cl)c(Cl)c3)CCCN(C(=O)c3ccccc3)C2)CC1`, the outcome was “inactive”. In the case of `NCCOCCOCCN`, the AC50 was 107 µM (active). With `CCc1nc(N)nc(N)c1-c1ccc(Cl)cc1` the outcome was “inactive”. In the case of `CC(C)(O)c1ccc(CNC(=O)c2cccnc2Oc2ccc(F)cc2)cc1`, the outcome was “inactive”. In the case of `Nc1nc(Cl)nc2c1ncn2[C@H]1C[C@H](O)[C@@H](CO)O1`, the outcome was “inactive”. For `CN(C)CCCN(C)CCCN(C)C`, the outcome was “inactive”. In the case of `Cc1cc(SC2=C(O)C[C@@](CCc3ccc(N)cc3)(C(C)C)OC2=O)c(C(C)(C)C)cc1CO`, the AC50 was 0.0797 µM (active). In the case of `CCCCc1nc2cccnc2n1Cc1ccc(-c2ccccc2-c2nnn[nH]2)cc1`, the AC50 was 23.1 µM (active). With `OCC(CO)n1cnc(-c2ccc(F)cc2)c1-c1ccnc(Oc2ccccc2)n1` the outcome was “inactive”. With `c1ccc2occc2c1` the outcome was “inactive”. In the case of `CCCCC(CC)COC(=O)CCCCCCCC(=O)OCC(CC)CCCC` (stereo not drawn), the outcome was “inactive”. In the case of `CC(C)(C)c1ccccc1`, the outcome was “inactive”. With `COC(=O)CCC(=O)OC` the outcome was “inactive”. With `CCCCC(CC)COP(=O)(OCC(CC)CCCC)OCC(CC)CCCC` (stereo not drawn) the outcome was “inactive”. In the case of `COC(=O)CCCC(=O)OC`, the outcome was “inactive”. With `O=C(O)c1[nH]n(-c2ccc(S(=O)(=O)O)cc2)c(=O)c1N=Nc1ccc(S(=O)(=O)O)cc1` the outcome was “inactive”.
